This excerpt belongs to a sample that is enriched for hits.
MLL CXXC-DNA inh – qHTS Fluorescence Polarization Assay for Inhibitors of MLL CXXC domain - DNA interaction; Histone-lysine N-methyltransferase 2A (Homo sapiens), Q03164; MLL-CXXC / FITC-HOXA9 DNA fluorescence polarization; Potency, µM (highest dose often 115 µM), for inactives: at the top dose activity change, negative = inhibition, hits mostly inhibitors; 290,000 tested, 0.037% active; AID 2662, 2010; active = well fitted inhibition curve with a large enough effect in the polarisation, with a control signal flat, not every such curve was filed as active; inconclusive = small, poorly fitted or top-dose-only effect, or effect the other way, or a change in a side signal; inactive = no such curve, though single readings can be large or run the other way; the % refers to the polarisation; also: potency is read from the fitted curve at half-maximal effect
Target sequence (Q03164 whole entry, looked up, the tested form may be a part): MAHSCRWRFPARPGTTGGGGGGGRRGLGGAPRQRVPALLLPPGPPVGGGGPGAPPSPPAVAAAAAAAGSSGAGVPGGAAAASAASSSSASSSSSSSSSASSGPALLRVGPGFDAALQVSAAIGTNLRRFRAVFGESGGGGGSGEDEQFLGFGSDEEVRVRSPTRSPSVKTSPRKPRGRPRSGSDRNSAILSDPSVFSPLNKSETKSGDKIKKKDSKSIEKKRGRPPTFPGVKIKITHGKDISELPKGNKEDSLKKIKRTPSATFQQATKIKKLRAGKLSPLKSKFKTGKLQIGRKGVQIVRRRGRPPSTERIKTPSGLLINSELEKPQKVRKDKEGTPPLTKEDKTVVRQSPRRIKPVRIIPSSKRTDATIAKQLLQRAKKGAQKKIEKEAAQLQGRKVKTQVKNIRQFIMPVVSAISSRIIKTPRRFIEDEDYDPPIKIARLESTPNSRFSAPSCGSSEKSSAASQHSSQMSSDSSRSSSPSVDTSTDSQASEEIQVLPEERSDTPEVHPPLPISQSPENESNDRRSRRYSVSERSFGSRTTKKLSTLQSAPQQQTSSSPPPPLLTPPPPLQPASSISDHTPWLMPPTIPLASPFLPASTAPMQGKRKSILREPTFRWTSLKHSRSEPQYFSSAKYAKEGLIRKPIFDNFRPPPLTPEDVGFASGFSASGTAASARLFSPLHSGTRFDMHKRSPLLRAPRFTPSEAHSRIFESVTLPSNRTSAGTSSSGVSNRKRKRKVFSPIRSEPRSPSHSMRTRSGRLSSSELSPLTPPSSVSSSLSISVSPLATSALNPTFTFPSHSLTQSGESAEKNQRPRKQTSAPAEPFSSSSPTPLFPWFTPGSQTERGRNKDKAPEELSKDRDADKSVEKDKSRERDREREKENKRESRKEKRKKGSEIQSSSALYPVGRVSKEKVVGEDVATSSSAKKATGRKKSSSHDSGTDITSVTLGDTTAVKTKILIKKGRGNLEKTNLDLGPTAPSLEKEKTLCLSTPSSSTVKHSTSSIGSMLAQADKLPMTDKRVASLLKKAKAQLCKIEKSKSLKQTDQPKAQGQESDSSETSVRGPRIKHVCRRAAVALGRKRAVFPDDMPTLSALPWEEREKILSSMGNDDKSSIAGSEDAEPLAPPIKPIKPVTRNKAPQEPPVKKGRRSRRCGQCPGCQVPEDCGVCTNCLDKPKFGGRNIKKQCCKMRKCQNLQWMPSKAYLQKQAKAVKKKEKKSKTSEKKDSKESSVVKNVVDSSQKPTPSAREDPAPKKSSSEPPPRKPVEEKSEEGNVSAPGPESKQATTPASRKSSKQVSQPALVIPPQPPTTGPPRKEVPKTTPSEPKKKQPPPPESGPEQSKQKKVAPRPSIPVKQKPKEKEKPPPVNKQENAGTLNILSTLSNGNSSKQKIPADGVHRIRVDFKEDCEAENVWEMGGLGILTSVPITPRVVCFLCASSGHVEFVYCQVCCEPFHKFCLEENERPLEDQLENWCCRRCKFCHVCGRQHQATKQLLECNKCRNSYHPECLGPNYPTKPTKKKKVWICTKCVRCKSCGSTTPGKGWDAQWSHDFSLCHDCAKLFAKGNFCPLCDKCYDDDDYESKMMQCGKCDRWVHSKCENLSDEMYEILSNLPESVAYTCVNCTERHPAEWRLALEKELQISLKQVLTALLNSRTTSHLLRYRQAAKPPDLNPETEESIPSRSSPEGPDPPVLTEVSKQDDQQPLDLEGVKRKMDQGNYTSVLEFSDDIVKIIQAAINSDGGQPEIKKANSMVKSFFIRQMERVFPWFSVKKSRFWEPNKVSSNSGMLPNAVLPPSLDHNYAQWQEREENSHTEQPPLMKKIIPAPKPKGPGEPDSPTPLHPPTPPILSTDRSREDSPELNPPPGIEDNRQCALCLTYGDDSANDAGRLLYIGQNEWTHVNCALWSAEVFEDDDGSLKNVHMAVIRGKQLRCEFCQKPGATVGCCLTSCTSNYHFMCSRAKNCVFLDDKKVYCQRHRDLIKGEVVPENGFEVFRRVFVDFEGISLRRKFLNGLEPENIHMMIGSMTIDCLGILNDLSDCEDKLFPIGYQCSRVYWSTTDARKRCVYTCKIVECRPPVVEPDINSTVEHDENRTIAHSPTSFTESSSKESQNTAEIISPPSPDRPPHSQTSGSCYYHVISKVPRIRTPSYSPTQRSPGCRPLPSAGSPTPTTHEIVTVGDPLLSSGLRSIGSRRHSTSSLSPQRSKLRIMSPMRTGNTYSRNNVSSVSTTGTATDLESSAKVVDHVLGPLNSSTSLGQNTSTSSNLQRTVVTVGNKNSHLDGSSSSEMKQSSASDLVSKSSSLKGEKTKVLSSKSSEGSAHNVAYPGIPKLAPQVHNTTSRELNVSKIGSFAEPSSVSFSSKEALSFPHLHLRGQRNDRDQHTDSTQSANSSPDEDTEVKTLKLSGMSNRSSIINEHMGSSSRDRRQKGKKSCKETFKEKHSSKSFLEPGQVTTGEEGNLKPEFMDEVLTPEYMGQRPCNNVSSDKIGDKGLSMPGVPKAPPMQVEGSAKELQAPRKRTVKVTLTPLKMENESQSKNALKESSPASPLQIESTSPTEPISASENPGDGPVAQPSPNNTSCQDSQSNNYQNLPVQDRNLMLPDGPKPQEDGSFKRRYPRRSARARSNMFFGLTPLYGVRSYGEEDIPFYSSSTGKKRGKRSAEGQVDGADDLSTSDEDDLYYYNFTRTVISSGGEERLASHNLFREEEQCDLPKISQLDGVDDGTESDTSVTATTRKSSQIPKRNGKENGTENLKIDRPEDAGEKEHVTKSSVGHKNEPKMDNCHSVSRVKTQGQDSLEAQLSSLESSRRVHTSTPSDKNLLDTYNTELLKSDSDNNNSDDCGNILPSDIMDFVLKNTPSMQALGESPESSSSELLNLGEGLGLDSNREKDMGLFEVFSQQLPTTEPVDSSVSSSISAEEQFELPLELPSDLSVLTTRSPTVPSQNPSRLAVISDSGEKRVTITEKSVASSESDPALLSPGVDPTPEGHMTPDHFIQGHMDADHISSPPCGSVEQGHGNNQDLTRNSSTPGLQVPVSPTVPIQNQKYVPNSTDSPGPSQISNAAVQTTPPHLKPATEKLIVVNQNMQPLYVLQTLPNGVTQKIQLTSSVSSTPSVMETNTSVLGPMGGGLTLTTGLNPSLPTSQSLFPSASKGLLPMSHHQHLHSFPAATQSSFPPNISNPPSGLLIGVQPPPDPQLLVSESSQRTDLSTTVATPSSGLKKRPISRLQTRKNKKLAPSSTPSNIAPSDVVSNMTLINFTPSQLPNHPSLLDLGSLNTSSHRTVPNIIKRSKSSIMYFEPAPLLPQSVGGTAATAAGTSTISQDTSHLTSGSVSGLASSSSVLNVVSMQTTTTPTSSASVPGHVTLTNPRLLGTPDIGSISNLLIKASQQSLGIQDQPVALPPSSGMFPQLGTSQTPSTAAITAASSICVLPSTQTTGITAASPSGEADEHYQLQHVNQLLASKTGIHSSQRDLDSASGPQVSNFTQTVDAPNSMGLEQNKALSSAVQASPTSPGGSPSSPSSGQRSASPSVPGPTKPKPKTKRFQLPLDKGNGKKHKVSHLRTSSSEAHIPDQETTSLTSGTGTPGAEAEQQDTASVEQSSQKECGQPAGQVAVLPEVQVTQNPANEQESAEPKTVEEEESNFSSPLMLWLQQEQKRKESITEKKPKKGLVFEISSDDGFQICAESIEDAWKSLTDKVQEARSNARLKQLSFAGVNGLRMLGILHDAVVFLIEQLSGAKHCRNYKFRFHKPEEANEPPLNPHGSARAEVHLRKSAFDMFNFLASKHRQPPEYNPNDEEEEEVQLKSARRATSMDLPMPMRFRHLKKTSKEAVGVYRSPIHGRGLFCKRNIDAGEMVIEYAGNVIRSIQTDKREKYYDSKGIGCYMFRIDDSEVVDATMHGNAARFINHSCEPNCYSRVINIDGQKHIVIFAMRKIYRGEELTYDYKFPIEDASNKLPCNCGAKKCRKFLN
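Fluorescence polarization: 7 uM MLL-CXXC (stock) preincubated 5 min with compounds, then 50 nM fluorescein-HOX-A9 DNA (stock) added; 30 min ambient. Buffer 50 mM Tris-HCl pH 7.5, 50 mM NaCl, 1 mM DTT, 0.05% BSA.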
Menin-MLL TR inh – qHTS Assay for Inhibitors Targeting the Menin-MLL Interaction in MLL Related Leukemias: Competition With Texas Red Labeled MLL-derived Mutant Peptide; O00255; Menin + Texas Red MLL mutant peptide, fluorescence polarization; Potency, µM (series often up to 61.6 µM), for the others: at the highest dose FP activity change, negative = inhibition, usual class: inhibitors; 270,000 tested, 0.23% active; active = well fitted inhibition curve with a large enough effect in the polarisation, with a control signal flat, not every such curve was filed as active; inconclusive = small, poorly fitted or top-dose-only effect, or effect the other way, or a change in a side signal; inactive = no such curve, though single readings can be large or run the other way; the % refers to the polarisation; also: potency is read from the fitted curve at half-maximal effect; % of control where 0% means no effect
ERG Ets-DNA blk – qHTS for Small Molecule Inhibitors of the ERG Ets/DNA interaction | AID 624246, 2012 | 370,000 tested, 0.028% active | fluorescence polarization, His-ERG Ets domain / labelled DNA | Potency, µM (doses to about 76.9 µM), without a hit: top-dose FP activity, negative = inhibition, usual class: inhibitors; active = well fitted inhibition curve with a large enough effect in the polarisation, with a control signal flat; inconclusive = small, poorly fitted or top-dose-only effect, or effect the other way, or a change in a side signal; inactive = no such curve, though single readings can be large or run the other way; the % refers to the polarisation;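 also: polarization taken with two DNA probes labelled with fluorescein and Texas red; potency is read from the fitted curve at half-maximal effect; % of control where 0% means no effect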
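His-tagged ERG Ets domain (1 uM in the protein solution; 300mM KCl, 50mM Tris-HCl, 1mM EDTA, 1mM DTT, pH 7.5) received compound, then a probe mix of 5 nM fluorescein-DNA and 100nM Texas-615-DNA. Fluorescence polarization was read for both dyes.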
RGS12 GoLoco inh – qHTS Assay for Inhibitors of RGS12 GoLoco Motif Activity (Red Fluorophore); Guanine nucleotide-binding protein G(i) subunit alpha-1 (Homo sapiens), P63096; Gai1:RGS12 GoLoco peptide FP, rhodamine, 10 min; Potency, µM (doses to about 61.6 µM), inactives show at the highest dose activity, negative = inhibition, hits mostly inhibitors; 230,000 tested, 0.44% active; AID 880, 2007; active = well fitted inhibition curve with a large enough effect, not every such curve was filed as active; inactive = no such curve, though single readings can be large or run the other way; also: potency is read from the fitted curve at half-maximal effect; % is scaled to controls: 0 for no effect and ±100 for the full control effect; nearly all actives have a fitted effect of over 30% in size
Menin-MLL FL inh – qHTS Assay for Inhibitors Targeting the Menin-MLL Interaction in MLL Related Leukemias: Competition With Fluorescein Labeled MLL-derived Peptide; AID 1766, 2009; 290,000 tested, under 10 active; Fluorescence polarization, fluorescein-MLL peptide displacement from menin; FP activity change, % at 61.4 µM; active = well fitted curve in the direction sought with a large enough effect in the polarisation, not every such curve was filed as active; inconclusive = small, poorly fitted or top-dose-only effect, or effect the other way, or a change in a side signal; inactive = no such curve, though single readings can be large or run the other way; the % refers to the polarisation; also: % of control where 0% means no effect
The depositor's hits bear a star; ! = not active in a repeat; [ ] = dose if it differs, or a comment.

Results for O=C(Nc1cccc(-c2nc3ccccc3[nH]2)c1)c1c(F)cccc1F ?
ERG Ets-DNA blk: -1%

How did C/C=C1\COC(C(=O)NCc2ccccn2)(C(F)(F)F)C=C1C=C(C)C (centres undefined) do in these assays?
Menin-MLL TR inh: -12%; Menin-MLL FL inh: -10

How did Cc1ccc2ccccc2[n+]1CCCS(=O)(=O)[O-] do in these assays?
MLL CXXC-DNA inh: -3%; Menin-MLL TR inh: -8%; ERG Ets-DNA blk: 1%; RGS12 GoLoco inh: -14%; Menin-MLL FL inh: 0

What do the screens show for `CCOc1ccccc1CNC(=O)c1ccc(Cn2c(SCc3ccccc3)nc3cccnc32)cc1`?
ERG Ets-DNA blk: 1%

How did c1ccc2n[nH]nc2c1 do in these assays?
ERG Ets-DNA blk: -4%; RGS12 GoLoco inh: 16µM*

How did N#Cc1cc(-c2ccccc2)nn1-c1ccccc1 do in these assays?
MLL CXXC-DNA inh: 9%; Menin-MLL TR inh: 12%; ERG Ets-DNA blk: 4%; RGS12 GoLoco inh: 13µM*; Menin-MLL FL inh: 0

What do the screens show for `Cc1ccc(Nc2nc(Nc3ccc(C)cc3)nc(SC3=NCCS3)n2)cc1`?
MLL CXXC-DNA inh: 20%; Menin-MLL TR inh: 40µM*; ERG Ets-DNA blk: -16%; RGS12 GoLoco inh: 6%; Menin-MLL FL inh: 1

Results for Cc1ccc2ccc(C)[n+](CCCS(=O)(=O)[O-])c2c1 ?
MLL CXXC-DNA inh: -2%; Menin-MLL TR inh: -1%; ERG Ets-DNA blk: 0%; RGS12 GoLoco inh: 7.9µM*; Menin-MLL FL inh: 2

How did Cc1cccc(NC(=O)CSCc2nc3c(nnn3Cc3ccc(F)cc3)c(=O)[nH]2)c1C do in these assays?
MLL CXXC-DNA inh: 8%; Menin-MLL TR inh: -4%; ERG Ets-DNA blk: -2%; RGS12 GoLoco inh: -9%; Menin-MLL FL inh: 5

Results for NCCSc1nc2ccccc2s1 ?
RGS12 GoLoco inh: 2%[14.2 µM]

Results for CN(C)CCCNc1cc(O)c2c(c1O)C(=O)c1ccccc1C2=O ?
RGS12 GoLoco inh: 3.5µM*

How did COc1ccc(NC(=O)Cn2c(=O)n(-c3ccccc3)c(=O)c3c4c(sc32)CCCC4)cc1 do in these assays?
ERG Ets-DNA blk: 0%

What do the screens show for `COC(=O)C1(C(=O)OC)C[C@@H]2CON=C2[C@H]1c1ccccc1`?
Menin-MLL TR inh: 1%; RGS12 GoLoco inh: 3%; Menin-MLL FL inh: -1

Results for CCN1C(C)=C(C)S/C1=C1\SC(=S)N(NC(C)=O)C1=O ?
MLL CXXC-DNA inh: 15%; Menin-MLL TR inh: 2%; ERG Ets-DNA blk: -2%; RGS12 GoLoco inh: 21%; Menin-MLL FL inh: 3

What do the screens show for `COc1ccc(-n2nc3cc(C)c(NC(=S)NC(=O)c4ccccc4C)cc3n2)cc1`?
MLL CXXC-DNA inh: 3%; Menin-MLL TR inh: 22µM*; ERG Ets-DNA blk: 2%; RGS12 GoLoco inh: 6%; Menin-MLL FL inh: 2

What do the screens show for `CCCCc1c(C)[nH]c(=S)[nH]c1=O`?
MLL CXXC-DNA inh: 4%; Menin-MLL TR inh: 15%; ERG Ets-DNA blk: 7%; RGS12 GoLoco inh: -5%; Menin-MLL FL inh: -8

What do the screens show for `COc1ccc(N2CCN(C(=O)c3cc4cc(Cl)ccc4[nH]3)CC2)cc1`?
MLL CXXC-DNA inh: -14%; Menin-MLL TR inh: 32µM*; ERG Ets-DNA blk: -2%; Menin-MLL FL inh: -2

What do the screens show for `N#CC(C#N)=C1C=C2C=C(N3CCOCC3)CCC2CC1` (centres undefined)?
MLL CXXC-DNA inh: inconclusive; Menin-MLL TR inh: 8%; ERG Ets-DNA blk: 86%; RGS12 GoLoco inh: 72%; Menin-MLL FL inh: inconclusive

What do the screens show for `COc1ccc(OC)c2c1C(=O)C(Cl)=C(Cl)C2=O`?
MLL CXXC-DNA inh: -3%; ERG Ets-DNA blk: -1%; RGS12 GoLoco inh: 0.45µM*; Menin-MLL FL inh: 5

Results for CCC(=O)Nc1cc(-c2cccc(C)c2)nn1-c1ccccc1 ?
ERG Ets-DNA blk: 2%

How did Cn1c(=O)c2[nH]c(-c3ccccc3)c(O)c2n(C)c1=O do in these assays?
MLL CXXC-DNA inh: 8%; Menin-MLL TR inh: 3%; ERG Ets-DNA blk: -23%; RGS12 GoLoco inh: -18%; Menin-MLL FL inh: inconclusive

How did COC(=O)c1cc(=O)c(O)c2c(O)c(O)ccc2c1 do in these assays?
Menin-MLL TR inh: inconclusive; RGS12 GoLoco inh: 2.8µM*; Menin-MLL FL inh: 0

How did Cc1nnc(NN)n(N)c1=O do in these assays?
MLL CXXC-DNA inh: 5%; ERG Ets-DNA blk: 10%; RGS12 GoLoco inh: 8.9µM*; Menin-MLL FL inh: 2

How did CC(=O)Nc1ccn(C2CC3OCC(NC(=O)C(Cc4ccccc4)NC(=O)OC(C)(C)C)C3O2)c(=O)n1 (centres undefined) do in these assays?
Menin-MLL TR inh: -19%; Menin-MLL FL inh: -3

What do the screens show for `CCn1c(C)[n+](CCOCC[n+]2c(C)n(CC)c3cc(Cl)c(Cl)cc32)c2cc(Cl)c(Cl)cc21`?
MLL CXXC-DNA inh: -3%; Menin-MLL TR inh: -12%; RGS12 GoLoco inh: 7.9µM*; Menin-MLL FL inh: 1

Results for CCOC(=O)C1=C(CSc2nc(-c3ccccc3)ccc2C#N)OC(N)=C(C#N)C1c1ccc(OC)cc1 (centres undefined) ?
MLL CXXC-DNA inh: 40%; Menin-MLL TR inh: 14µM*; ERG Ets-DNA blk: 28%; RGS12 GoLoco inh: 41%; Menin-MLL FL inh: inconclusive

What do the screens show for `CC(C)(C)c1ccc(-c2cn(-c3ccc(Br)cc3)c3[n+]2CCCS3)cc1`?
MLL CXXC-DNA inh: 13%; Menin-MLL TR inh: inconclusive; ERG Ets-DNA blk: 6%; RGS12 GoLoco inh: 35µM*; Menin-MLL FL inh: -12

How did Cc1cc(-c2ccc(S(=O)(=O)NCc3ccccc3Cl)s2)on1 do in these assays?
ERG Ets-DNA blk: 0%

How did Cc1cc2nc3c(=O)[nH]c(=O)nc-3n(C)c2cc1C=O do in these assays?
Menin-MLL TR inh: -18%; RGS12 GoLoco inh: 10µM*; Menin-MLL FL inh: inconclusive

How did CC(=O)/C(C[N+]1(C)CCCCC1)=N\O do in these assays?
MLL CXXC-DNA inh: 1%; Menin-MLL TR inh: -2%; ERG Ets-DNA blk: 3%; RGS12 GoLoco inh: 3.2µM*; Menin-MLL FL inh: 5

Screening data: PubChem BioAssay, National Center for Advancing Translational Sciences (NCATS)
